Six1-Eya2 blk – inhibitors of human Six1/Eya2 interaction. Q15475+O00167. AlphaScreen GST-Six1/His-Eya2 binding, biochemical; stronger effect = lower value. activity change, % (concentration not given with the values). hit rate 0.56% among 360,000. AID 651725; in the data active means activity change below about -65%; inconclusive means mostly about -30% to -63%; further: on the % scale 0 is the no-effect control and ±100 the full control effect
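AlphaScreen luminescence read after one hour at 37 °C in darkness. Pin-transferred compounds met GST-Six1 and His-Eya2 protein (5X stock 250 nM/500 nM) plus glutathione donor and Ni-chelate acceptor beads (5X, 50 ug/mL).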
Eya2 inh – blocks the phosphatase activity of human Eya2; O00167; recombinant Eya2, OMFP fluorescence dephosphorylation (OMFP is methylfluorescein phosphate); Potency, µM (highest dose often 76.9 µM), for inactives: top-dose activity, negative = inhibition, actives largely listed as inhibitors; hit rate 0.006% among 330,000; further: potency means the concentration at half of the fitted maximal effect; on the % scale 0 is the no-effect control and ±100 the full control effect
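Eya2 (0.2 uM) preincubated 10 min at ambient with compound, then OMFP substrate added at 50 uM; 10 min reaction in 50 mM HEPES pH 7.5, 50 mM NaCl, 5 uM MgCl2, 0.05% BSA, 1 mM DTT. Fluorescence read at Ex 485/Em 525 nm.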
Glioma ERSR ind – inducers of ER stress response in human glioma cells | U87-MG GRP78 promoter luciferase reporter, 16 h | Potency, µM, without a hit: at the highest dose activation, most hits filed as activators | hit rate 0.02% among 420,000 | AID 602332; further: potency means the concentration at half of the fitted maximal effect; series mostly up to about 76 µM; % of control where 0% means no effect; nearly all actives have a fitted effect of over 35% in size
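Stably transfected U87-MG glioma cells carrying a GRP78-based luciferase sensor; 16 h compound incubation. Luminescence end-point read 10 min after Bright-Glo addition at room temperature.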
CtBP-E1A blk – blocks the CtBP interaction with E1A. hit rate 0.49% among 340,000. AlphaScreen GST-E1A/His-CtBP binding, 1536-well; stronger effect = lower value. activity change, % (test concentration not listed); in the data active means activity change below about -65%; inconclusive means mostly about -30% to -63%; further: on the % scale 0 is the no-effect control and ±100 the full control effect
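Protein mix (5X: 125 nM each GST-E1A, His-CtBP) was incubated with pinned compound 2 h at 37 deg C in dark, in 50 mM Tris pH 8.0 buffer with 300 mM NaCl. Glutathione donor and nickel acceptor beads followed; AlphaScreen signal read after 1 h.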
Numbers without * were called inactive; ? = inconclusive; / = not tested or not shown. Most compounds without a hit are left out; they make up all but 0.58% or so of the library. Unless noted, the call rests on the fitted dose curve; in most records, active means well fitted curve in the direction sought with a large enough effect; inconclusive means small, poorly fitted or top-dose-only effect, or another doubt; inactive means no such curve, though single readings can be large; an effect the other way counts as inactive or inconclusive.

SMILES	Six1-Eya2 blk	Eya2 inh	Glioma ERSR ind	CtBP-E1A blk
COCc1cc(=O)[nH]c(Nc2nc3ccccc3o2)n1	-74*	-6%	-2%	-85*
COc1ccc(CN2CCOc3ccc(CN4CCC(Oc5cccnc5)CC4)cc3C2)c(F)c1	/	/	-1%	/
NC(c1csc(Nc2ccc(C(=O)NCCCO)cn2)n1)C1CCCCC1 (centres undefined)	?	/	-1%	?
O=C(O)COc1ccc(/C=N/NC(=O)COc2nsnc2N2CCOCC2)cc1	2	-8%	-3%	3
Cc1ccc(OCC(=O)N/N=C\c2c(C)[nH]n(-c3ccccc3)c2=O)c([N+](=O)[O-])c1	-91*	-18%	3%	-81*
COc1cc(/C=C/C(=O)OCC(=O)N2CCN(S(=O)(=O)c3ccc(C)cc3C)CC2)ccc1OC(F)F	-22	/	-1%	-86*
Cc1c(C(=O)NCC2COCCO2)cnn1-c1ncc2c(n1)-c1ccccc1CC2 (centres undefined)	/	/	1%	/
O=C(NCc1ccccc1)C1CCCN1S(=O)(=O)c1ccc(F)cc1 (centres undefined)	0	-8%	-3%	-81*
CCCN1C(=O)/C(=C2/C=Cc3ccccc3N2CC)SC1=S	-76*	10%	-1%	-76*
O=C(CNc1cccc2ccccc12)N/N=C/c1ccc(OC(=O)/C=C/c2ccco2)cc1	?	-2%	0%	-79*
CC(C)C[C@@H](NC(=O)[C@@H](COC(C)(C)C)NC(=O)[C@H](Cc1ccc(O)cc1)NC(=O)[C@@H](CO)NC(=O)[C@@H](Cc1c[nH]c2ccccc12)NC(=O)[C@@H](Cc1cnc[nH]1)NC(=O)[C@@H]1CCC(=O)N1)C(=O)N[C@H](CCCN=C(N)N)C(=O)N1CCC[C@H]1C(=O)NNC(N)=O	/	/	-4%	/
COc1cc2c(cc1[N+](=O)[O-])-c1ccc([N+](=O)[O-])cc1C2=NNC(N)=S	-73*	/	0%	?
O=C(N/N=C/c1ccccn1)c1cccc(S(=O)(=O)Nc2ccccc2Cl)c1	-86*	-2%	-3%	4
CCCN1/C(=C2/SC(=S)N(CC)C2=O)C=Cc2ccccc21	-80*	3%	-5%	-70*
COc1ccccc1C(=O)N(Cc1cc2cccc(C)c2nc1N1CCC(O)CC1)C1CC1	/	/	-3%	/
N=C1/C(=C\c2coc3ccc(O)cc3c2=O)C(=O)N=C2SC=CN12	-80*	11%	6%	-90*
CCC1CN(CCNC(=O)c2cc(C)nn2CC)Cc2cc(OC)ccc2O1 (centres undefined)	/	/	-4%	/
CC(=O)OC1CCC2(C)C(=CCC3C2CCC2(C)C(C(C)=O)CCC32)C1 (centres undefined)	/	/	-2%	/
O=C(c1cnn(-c2nccc(-c3ccccc3F)n2)c1C1CC1)N1CCCCC1c1cccnc1 (centres undefined)	/	/	-3%	/
CCN(CC)c1ccc(C(NC(=O)C(C)C)c2ccc3cccnc3c2O)cc1 (centres undefined)	-72*	/	-7%	?
NC(c1csc(Nc2ncccn2)n1)c1ccccc1Cl (centres undefined)	-68*	/	-5%	-66*
CN(C)c1ccc(/C=C2\C=Cc3ccccc32)cc1	/	/	4%	/
Cc1oc(-c2ccccc2NC(=O)C2CCCO2)nc1CNC(=O)c1cc(Cl)ccc1F (centres undefined)	/	/	-4%	/
O=C(NCc1ccncc1)c1cnn(-c2nccc(-c3cccs3)n2)c1C1CC1	/	/	-6%	/
Cc1conc1NC(c1cccs1)c1ccc2cccnc2c1O (centres undefined)	/	-10%	/	/
SMILES	Six1-Eya2 blk	Eya2 inh	Glioma ERSR ind	CtBP-E1A blk
CC(C)Oc1ccc(C(=O)NCC2Cc3cc(Cl)cc(-c4ncccn4)c3O2)cc1 (centres undefined)	/	/	-1%	/
Nc1ccc(S(=O)(=O)NNC(=O)C(=O)NNc2ccccn2)cc1	-93*	-14%	-1%	-68*
N=c1c(C(=O)NCc2ccco2)cc2c(=O)n3ccccc3nc2n1CCc1ccccc1	-78*	-12%	2%	-67*
Cc1cccc(NC(=O)Oc2ccc(Cl)c3cccnc23)c1	-92*	/	-1%	?
O=C(N/N=C/C(Cl)=C/c1ccc([N+](=O)[O-])cc1)C(=O)Nc1ccc(C(=O)O)cc1	-19	11%	-3%	-98*
Cc1ccc(NC2=C/C(=N/S(=O)(=O)c3cccs3)c3ccccc3C2=O)cc1C	-6	5%	-1%	-15
Fc1ccc(CNc2ccc(N3CCN(Cc4ccccc4)CC3)cc2)cc1	-72*	-8%	-5%	-74*
COc1ccc(S(=O)(=O)c2c(O)c3ccc(C(=O)Nc4cccc(F)c4)cc3[nH]c2=O)cc1	-66*	-2%	-4%	/
CCN(CC)S(=O)(=O)c1cccc(C(=O)N/N=C/c2cccc(O)c2O)c1	-87*	5%	6%	-93*
O=S(=O)(O)c1cc(Cl)cc(N=Nc2ccc(O)cc2O)c1O	-92*	/	-5%	-90*
O=C1NN(c2ccc(Cl)c(Cl)c2)C(=O)/C1=C/c1ccc(-c2ccccc2C(=O)O)o1	?	3%	2%	-72*
CC(C)(C)NC(=O)CCN(/N=C/c1ccncc1)C1=NS(=O)(=O)c2ccccc21	-68*	-3%	-4%	-82*
CCOC(=O)c1c2c3c(cccc3[nH]c1=O)C(=O)c1ccccc1-2	?	1%	-7%	?
C#CCOCCOCCOCCNc1nc(N2CCN(C(=O)CCCCCCCCCCNC(=O)[C@H]([C@@H](C)CC)n3cc(CCCCCN)nn3)CC2)nc(N2CCN(C(=O)CCCCCCCCCCNC(=O)[C@@H]([C@H](C)O)n3cc(C)nn3)CC2)n1	2	28µM*	-10%	-9
COCc1c(C(=O)N2CCCC(C)C2)cnn1-c1nccc(-c2cc(C)sc2C)n1 (centres undefined)	/	/	-1%	/
Cc1cnc(C(=O)NCc2c(C)ncc3c2CCN(C(=O)/C=C/c2cccs2)C3)cn1	/	/	-3%	/
Cc1nc(C)c(-c2csc(Nc3ccc(O)c(C(=O)O)c3)n2)s1	-71*	9%	-4%	-28
O=C(N/N=C/c1cc(Br)ccc1O)c1cccc(N2CCCC2=O)c1	-78*	-1%	-3%	-67*
C[C@@H]1CN(Cc2ccc3c(c2)CN(Cc2cn[nH]c2-c2ccccc2)CCO3)C[C@H](C)O1	/	/	-2%	/
C=CCc1cccc(/C=N/NC(=O)CNc2ccccc2)c1O	-3	/	-8%	-2
CCOC(=O)Cc1nnc(NC(=O)c2ncn[nH]2)s1	?	2%	1%	-71*
N=C1/C(=C/c2coc3ccccc3c2=O)C(=O)N=C2SC(c3ccco3)=NN12	-29	4%	-2%	?
O=[N+]([O-])c1cccc(N/N=C/c2cc([N+](=O)[O-])ccc2O)c1	-17	0%	8%	-10
Cc1cccc(C)c1N(CCCc1cccnc1)C(=O)[C@@H](C)N	/	/	-2%	/
Cc1ccc(C2=NN(C3=NN=C(N)Cc4ncnn43)C(O)(C(F)(F)F)C2)cc1 (centres undefined)	?	0%	0%	/
SMILES	Six1-Eya2 blk	Eya2 inh	Glioma ERSR ind	CtBP-E1A blk
CN(C)c1ccc2c(-c3ccccc3)c3ccc(=[N+](C)C)cc-3oc2c1	/	/	-6%	/
COc1ccc2c(c1)-c1nc(-n3ncc(C(=O)NCc4cccnc4)c3C3CC3)ncc1CC2	/	/	-5%	/
COc1ccc2c(c1)CCc1cnc(-n3ncc(C(=O)N(C)CC4CCCN(C)C4)c3C)nc1-2 (centres undefined)	/	/	-4%	/
O=C(COc1nsnc1N1CCOCC1)N/N=C/c1ccccc1O	-90*	0%	-2%	-6
O=[N+]([O-])c1ccccc1/C=C/C=N/N1CCCCC1	-68*	?	0%	?
C(=N\NC1=Nc2cccc3cccc1c23)/c1ccccn1	?	-4%	4%	/
Cc1cc(NC(=O)CCc2ccc(C)o2)no1	-77*	-4%	-4%	-18

From PubChem BioAssay
